Among the data in PubChem BioAssay (NCI) are growth inhibition values, retold here.

About 79,000 compounds went through this panel and 15% of them were active in at least one assay; those are over-represented in the sample as a whole. A number with no mark means an inactive call. Active and inactive are the calls of the source. Cut-off read from the data, not from the text of the source: active = growth inhibition above about 70%; inactive = the rest.

The nature of assay [1]: NCI Yeast Anticancer Drug Screen. Data for the rad50 strain (AID 155).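 Note: 0% = growth of vehicle-only cultures of the same strain.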 The settings on record: S. cerevisiae rad50 strain growth inhibition; at 50.0 µM; stronger effect = higher value. The essentials:
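DNA repair mutant yeast, compound exposure, growth read-out; inhibition is taken relative to vehicle.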

Assay [2] can be described thus: NCI Yeast Anticancer Drug Screen. Data for the mec2-1 strain (AID 157). Conditions: S. cerevisiae mec2-1 strain, at 50.0 µM, stronger effect = higher value. The essentials:
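Strain: mec2-1 (DNA repair/cell cycle alteration). Compound exposure, then growth measured; inhibition expressed relative to vehicle.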

Assay [3] in a line: NCI Yeast Anticancer Drug Screen. Data for the sgs1 mgt1 strain (AID 161).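 Note: 0% = growth of cultures given vehicle only.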 Conditions: S. cerevisiae sgs1 mgt1 strain, at 50.0 µM, stronger effect = higher value. The essentials: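 Mutant yeast exposed to compound; growth scored against vehicle-only wells.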
Assay [4] can be described thus: NCI Yeast Anticancer Drug Screen. Data for the cln2 rad14 strain (AID 165).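 Note: 0% = growth equal to vehicle treated cultures.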 The settings on record: S. cerevisiae cln2 rad14 strain, at 50.0 µM, stronger effect = higher value. In outline: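 Compounds are applied to the cln2 rad14 yeast strain, and growth is then compared with that of vehicle-treated cultures to give inhibition.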
Assay [5] can be described thus: NCI Yeast Anticancer Drug Screen. Data for the bub3 strain (AID 167). The settings on record: S. cerevisiae bub3 mutant strain, at 50.0 µM, stronger effect = higher value. The essentials:
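In this screen, a yeast mutant lacking normal mitotic checkpoint function is challenged with compound. Relative growth versus vehicle gives the inhibition value.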

The nature of assay [6]: NCI Yeast Anticancer Drug Screen. Data for the mlh1 rad18 strain (AID 175). The settings on record: S. cerevisiae mlh1 rad18 strain growth inhibition; at 50.0 µM; stronger effect = higher value. In outline:
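Read-out is yeast growth inhibition, calculated against vehicle-only controls. The compound was applied to a strain engineered with DNA damage repair alterations.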

Take `CC1(C)[C@H]2CC[C@@]1(C)C(=O)[C@H]2[N+](=O)[O-]`: the growth inhibition in assay [1] was 4.25%; in assay [2] it was -20.2%; in assay [3], -1.8%; in assay [4], 7.85%; in assay [5], -9.15%; in assay [6], 8.75%.

`O=C(/C=C/NC(=O)OCc1ccccc1)OCc1ccccc1`: the growth inhibition was 9.35% in assay [1]; -5.5% in assay [2]; -0.9% in assay [3]; 17.1% in assay [4]; 3.55% in assay [5]; 0.95% in assay [6].

For the compound `Cc1n[n+](Cc2ccccc2)c2sc(N)nn12`, the growth inhibition in assay [1] was 2.85%; in assay [2] it was 6.25%; in assay [3], -41.6%; in assay [4], 20%; in assay [5], 26.9%; in assay [6], -26.1%.

With `CN1c2ccccc2S(=O)(=O)n2c(COc3ccc(Cl)cc3)nnc21`, the growth inhibition in assay [1] is -3.4%; in assay [2], 4.15%; in assay [3] it was 2.5%; in assay [4], 12%; in assay [5] it was 3.05%; in assay [6] it was 2.6%.

Regarding `CSc1ncc(C=O)n1Cc1ccccc1`, the growth inhibition was -4.35% in assay [1]; 6.7% in assay [2]; 0.3% in assay [3]; -34.5% in assay [4]; 2.15% in assay [5]; 5.6% in assay [6].

In the case of `C=C1C(=O)OC2/C=C(\C)CC/C=C(/C=O)C(OC(=O)C(C)C)C(O)C12` (stereo unspecified), the growth inhibition is -12.2% in assay [1]; -55.4% in assay [2]; 17.6% in assay [3]; -7.25% in assay [4]; -42.1% in assay [5]; -31.6% in assay [6].

Turning to `Nc1nc2c(nc(Br)n2C2OC(CO)C(O)C2O)c(=O)[nH]1` (stereo unspecified), the growth inhibition in assay [1] is -2.05%; in assay [2], -1.6%; in assay [3], 0.95%; in assay [4], -8.4%; in assay [5], 1.8%; in assay [6], -9.65%.

On to `O=CNc1ccc(F)c(F)c1`, for which the growth inhibition was -16.8% in assay [1]; -16.4% in assay [2]; -6.95% in assay [3]; -5.35% in assay [4]; -7.2% in assay [5]; -10.1% in assay [6].

As to `S=C(N/N=C1\CSCc2ccccc21)Nc1cc(Cl)ccc1Cl`, the growth inhibition in assay [1] was 11.9%; in assay [2], -4.45%; in assay [3], 6.05%; in assay [4] it was 10.2%; in assay [5], 23.9%; in assay [6] it was 0.5%.

In the case of `CC1(C)CC2=C(Sc3ccccc3N2)C(=O)C1C(=O)C(=O)Nc1cc(Cl)ccc1Cl` (stereo unspecified), the growth inhibition in assay [1] was -1.3%; in assay [2], -6.95%; in assay [3], -6.85%; in assay [4], -28.3%; in assay [5], -0.25%; in assay [6], -9.55%.

Take `Nc1nnc2nc(CC(=O)c3ccc(F)cc3)c(CC(=O)c3ccc(F)cc3)nn12`: the growth inhibition in assay [1] is -3.6%; in assay [2] it was 30.3%; in assay [3], 6.6%; in assay [4], -2.7%; in assay [5], 1.2%; in assay [6], 6.7%.

With `CN(C)CCOC(=O)c1cccc(CCl)c1`, the growth inhibition in assay [1] was 15.9%; in assay [2], 6.3%; in assay [3], 5.75%; in assay [4], 44.4%; in assay [5] it was 25.4%; in assay [6], 7.95%.

For `O=C(NC1CCCN1C(=O)/C=C\c1ccccc1)OCc1ccccc1` (stereo unspecified), the growth inhibition in assay [1] was -8.95%; in assay [2], -4.95%; in assay [3], -13.7%; in assay [4], -62.5%; in assay [5] it was 0.6%; in assay [6], -12.3%.

As to `CCCNCCC(=O)Nc1ccccc1C(=O)OCC`, the growth inhibition in assay [1] is 3.15%; in assay [2], -18%; in assay [3], 0.2%; in assay [4], -43.1%; in assay [5], 29.3%; in assay [6] it was -6.25%.

Regarding `CC(=O)N/N=C1\NN(C(C)=O)C2(S1)C(=O)Nc1ccccc12` (stereo unspecified), the growth inhibition in assay [1] is 7.7%; in assay [2], 52%; in assay [3] it was 68.8%; in assay [4], 78.5% (active); in assay [5], 51.8%; in assay [6], 33.1%.

With `COc1ccc2oc3c(ccc[n+]3C)c(=O)c2c1`, the growth inhibition is -22.9% in assay [1]; -14.7% in assay [2]; -12.1% in assay [3]; 10.9% in assay [4]; -2.9% in assay [5]; -16.9% in assay [6].

Consider `C=C1CCCCCCCCC/C=C/1SCCCSC`, for which the growth inhibition in assay [1] is 5.6%; in assay [2], 26.4%; in assay [3], -31.6%; in assay [4], -17.9%; in assay [5] it was -19%; in assay [6], -20.2%.

For `[Cl][Pt+2][Cl].[NH-]c1ccc(CC(=O)O)cc1[NH-]`, the growth inhibition is 48.4% in assay [1]; 7.1% in assay [2]; 23.4% in assay [3]; 39.8% in assay [4]; -11.1% in assay [5]; -4.2% in assay [6].

Consider `NC(=O)Nc1ccc2ccccc2c1`, for which the growth inhibition in assay [1] was 8.8%; in assay [2] it was -9.75%; in assay [3] it was 1.65%; in assay [4], -3.95%; in assay [5] it was -19.8%; in assay [6], -5.25%.

Take `CCOC(=O)Cn1c(=O)n(C)c(=O)c2[nH]cnc21`: the growth inhibition in assay [1] is 28.7%; in assay [2] it was -27.1%; in assay [3], 17.4%; in assay [4] it was 15.1%; in assay [5], 22.5%; in assay [6], 28.5%.

In the case of `CC(C)C(O)(c1ccccc1)C(O)(c1ccccc1)C(C)C` (stereo unspecified), the growth inhibition in assay [1] was 99.5% (active); in assay [2], 99.6% (active); in assay [3] it was 99.5% (active); in assay [4], 99% (active); in assay [5], 99.5% (active); in assay [6], 99.5% (active).
